# Measured values: paper PMC11062922 (Nature Chemical Biology, 2023)
# Read-outs that look alike come from different tables or passages of the source.
# What was measured:
# [1] = system: IRAK4; conditions: read-out: apparent Kd, n = 1
# [2] = system: LATS1; conditions: read-out: apparent Kd, n = 1
# [3] = compound concentrations:100 nM and 1000 nM (sheet 'Lestaurtinib' of Supplementary Table 1),run:Lestaurtinib_02443_R2,Plate:MR009
# [4] = compound concentrations:100 nM and 1000 nM (sheet 'Lestaurtinib' of Supplementary Table 1),run:Lestaurtinib_02443_R3,Plate:MR009
# [5] = compound concentrations:100 nM and 1000 nM (sheet 'Lestaurtinib' of Supplementary Table 1),run:Lestaurtinib_02482_R1,Plate:MR011
# [6] = compound concentrations:100 nM and 1000 nM (sheet 'Lestaurtinib' of Supplementary Table 1),run:Lestaurtinib_02482_R2,Plate:MR011
# [7] = compound concentrations:100 nM and 1000 nM (sheet 'Lestaurtinib' of Supplementary Table 1),run:Lestaurtinib_02482_R3,Plate:MR011
# [8] = compound concentrations:100 nM and 1000 nM (sheet 'Lestaurtinib' of Supplementary Table 1),run:Lestaurtinib_02577_R1,Plate:MR016
# [9] = compound concentrations:100 nM and 1000 nM (sheet 'Lestaurtinib' of Supplementary Table 1),run:Lestaurtinib_02577_R2,Plate:MR016
# [10] = compound concentrations:100 nM and 1000 nM (sheet 'Lestaurtinib' of Supplementary Table 1),run:Lestaurtinib_02577_R3,Plate:MR016
# [11] = compound concentrations:100 nM and 1000 nM (sheet 'Lestaurtinib' of Supplementary Table 1),run:Lestaurtinib_02601_R2,Plate:MR018
# [12] = compound concentrations:100 nM and 1000 nM (sheet 'Lestaurtinib' of Supplementary Table 1),run:Lestaurtinib_02606_R1,Plate:MR019
substance,measurement,setting,value
Lestaurtinib,potency estimated from few doses,[1]; [3],0.0922 µM
same,potency estimated from few doses,[1]; [4],0.0989 µM
same,potency estimated from few doses,"[1]; compound concentrations:100 nM and 1000 nM (sheet 'Lestaurtinib' of Supplementary Table 1),run:Lestaurtinib_02473_R1,Plate:MR010",0.0798 µM
same,potency estimated from few doses,"[1]; compound concentrations:100 nM and 1000 nM (sheet 'Lestaurtinib' of Supplementary Table 1),run:Lestaurtinib_02473_R2,Plate:MR010",0.132 µM
same,potency estimated from few doses,"[1]; compound concentrations:100 nM and 1000 nM (sheet 'Lestaurtinib' of Supplementary Table 1),run:Lestaurtinib_02473_R3,Plate:MR010",0.0965 µM
same,potency estimated from few doses,[1]; [5],0.0782 µM
same,potency estimated from few doses,[1]; [6],0.18 µM
same,potency estimated from few doses,[1]; [7],0.0997 µM
same,potency estimated from few doses,"[1]; compound concentrations:100 nM and 1000 nM (sheet 'Lestaurtinib' of Supplementary Table 1),run:Lestaurtinib_02496_R1,Plate:MR013",0.124 µM
same,potency estimated from few doses,"[1]; compound concentrations:100 nM and 1000 nM (sheet 'Lestaurtinib' of Supplementary Table 1),run:Lestaurtinib_02496_R2,Plate:MR013",0.146 µM
same,potency estimated from few doses,"[1]; compound concentrations:100 nM and 1000 nM (sheet 'Lestaurtinib' of Supplementary Table 1),run:Lestaurtinib_02496_R3,Plate:MR013",0.193 µM
same,potency estimated from few doses,"[1]; compound concentrations:100 nM and 1000 nM (sheet 'Lestaurtinib' of Supplementary Table 1),run:Lestaurtinib_02566_R1,Plate:MR014",0.142 µM
same,potency estimated from few doses,"[1]; compound concentrations:100 nM and 1000 nM (sheet 'Lestaurtinib' of Supplementary Table 1),run:Lestaurtinib_02566_R3,Plate:MR014",0.0808 µM
same,potency estimated from few doses,[1]; [8],0.0886 µM
same,potency estimated from few doses,[1]; [9],0.0975 µM
same,potency estimated from few doses,[1]; [10],0.0638 µM
same,potency estimated from few doses,"[1]; compound concentrations:100 nM and 1000 nM (sheet 'Lestaurtinib' of Supplementary Table 1),run:Lestaurtinib_02601_R1,Plate:MR018",0.144 µM
same,potency estimated from few doses,[1]; [11],0.142 µM
same,potency estimated from few doses,[1]; [12],0.0885 µM
same,potency estimated from few doses,"[1]; compound concentrations:100 nM and 1000 nM (sheet 'Lestaurtinib' of Supplementary Table 1),run:Lestaurtinib_02624_R2,Plate:MR020",0.143 µM
same,potency estimated from few doses,"[1]; compound concentrations:100 nM and 1000 nM (sheet 'Lestaurtinib' of Supplementary Table 1),run:Lestaurtinib_02624_R3,Plate:MR020",0.124 µM
same,potency estimated from few doses,"[1]; compound concentrations:100 nM and 1000 nM (sheet 'Lestaurtinib' of Supplementary Table 1),run:Lestaurtinib_02724_R2,Plate:MR021",0.0993 µM
same,potency estimated from few doses,"[1]; compound concentrations:100 nM and 1000 nM (sheet 'Lestaurtinib' of Supplementary Table 1),run:Lestaurtinib_02741_R1,Plate:MR023",0.0896 µM
same,potency estimated from few doses,"[1]; compound concentrations:100 nM and 1000 nM (sheet 'Lestaurtinib' of Supplementary Table 1),run:Lestaurtinib_02741_R3,Plate:MR023",0.0713 µM
same,potency estimated from few doses,"[1]; compound concentrations:100 nM and 1000 nM (sheet 'Lestaurtinib' of Supplementary Table 1),run:Lestaurtinib_02748_R3,Plate:MR024",0.0809 µM
same,potency estimated from few doses,"[1]; compound concentrations:100 nM and 1000 nM (sheet 'Lestaurtinib' of Supplementary Table 1),run:Lestaurtinib_02752_R2,Plate:MR025",0.16 µM
same,potency estimated from few doses,"[1]; compound concentrations:100 nM and 1000 nM (sheet 'Lestaurtinib' of Supplementary Table 1),run:Lestaurtinib_02752_R3,Plate:MR025",0.0801 µM
same,potency estimated from few doses,"[1]; compound concentrations:100 nM and 1000 nM (sheet 'Lestaurtinib' of Supplementary Table 1),run:Lestaurtinib_02765_R2,Plate:MR026",0.0757 µM
same,potency estimated from few doses,"[1]; compound concentrations:100 nM and 1000 nM (sheet 'Lestaurtinib' of Supplementary Table 1),run:Lestaurtinib_02766_R2,Plate:MR027",0.146 µM
same,potency estimated from few doses,"[1]; compound concentrations:100 nM and 1000 nM (sheet 'Lestaurtinib' of Supplementary Table 1),run:Lestaurtinib_02766_R3,Plate:MR027",0.121 µM
same,potency estimated from few doses,"[1]; compound concentrations:100 nM and 1000 nM (sheet 'Lestaurtinib' of Supplementary Table 1),run:Lestaurtinib_02768_R1,Plate:MR028",0.136 µM
same,potency estimated from few doses,"[1]; compound concentrations:100 nM and 1000 nM (sheet 'Lestaurtinib' of Supplementary Table 1),run:Lestaurtinib_02768_R2,Plate:MR028",0.0978 µM
same,potency estimated from few doses,"[1]; compound concentrations:100 nM and 1000 nM (sheet 'Lestaurtinib' of Supplementary Table 1),run:Lestaurtinib_02795_R2,Plate:MR022",0.0941 µM
same,potency estimated from few doses,"[1]; compound concentrations:100 nM and 1000 nM (sheet 'Lestaurtinib' of Supplementary Table 1),run:Lestaurtinib_02795_R3,Plate:MR022",0.239 µM
same,potency estimated from few doses,"[1]; compound concentrations:100 nM and 1000 nM (sheet 'Lestaurtinib' of Supplementary Table 1),run:Lestaurtinib_02896_R1,Plate:MR030",0.113 µM
same,potency estimated from few doses,"[1]; compound concentrations:100 nM and 1000 nM (sheet 'Lestaurtinib' of Supplementary Table 1),run:Lestaurtinib_03172_R2,Plate:MR031",0.0662 µM
same,potency estimated from few doses,"[1]; compound concentrations:100 nM and 1000 nM (sheet 'Lestaurtinib' of Supplementary Table 1),run:Lestaurtinib_03252_R1,Plate:MR032",0.0959 µM
same,potency estimated from few doses,"[1]; compound concentrations:100 nM and 1000 nM (sheet 'Lestaurtinib' of Supplementary Table 1),run:Lestaurtinib_03260_R2,Plate:MR033",0.132 µM
same,potency estimated from few doses,"[1]; compound concentrations:100 nM and 1000 nM (sheet 'Lestaurtinib' of Supplementary Table 1),run:Lestaurtinib_03260_R3,Plate:MR033",0.0851 µM
same,potency estimated from few doses,"[2]; compound concentrations:100 nM and 1000 nM (sheet 'Lestaurtinib' of Supplementary Table 1),run:Lestaurtinib_02339_R1,Plate:MR001",0.0278 µM
same,potency estimated from few doses,"[2]; compound concentrations:100 nM and 1000 nM (sheet 'Lestaurtinib' of Supplementary Table 1),run:Lestaurtinib_02339_R2,Plate:MR001",0.0314 µM
same,potency estimated from few doses,"[2]; compound concentrations:100 nM and 1000 nM (sheet 'Lestaurtinib' of Supplementary Table 1),run:Lestaurtinib_02339_R3,Plate:MR001",0.0373 µM
same,potency estimated from few doses,"[2]; compound concentrations:100 nM and 1000 nM (sheet 'Lestaurtinib' of Supplementary Table 1),run:Lestaurtinib_02364_R2,Plate:MR002",0.0226 µM
same,potency estimated from few doses,"[2]; compound concentrations:100 nM and 1000 nM (sheet 'Lestaurtinib' of Supplementary Table 1),run:Lestaurtinib_02364_R3,Plate:MR002",0.0441 µM
same,potency estimated from few doses,"[2]; compound concentrations:100 nM and 1000 nM (sheet 'Lestaurtinib' of Supplementary Table 1),run:Lestaurtinib_02367_R1,Plate:MR003",0.0278 µM
same,potency estimated from few doses,"[2]; compound concentrations:100 nM and 1000 nM (sheet 'Lestaurtinib' of Supplementary Table 1),run:Lestaurtinib_02367_R2,Plate:MR003",0.0403 µM
same,potency estimated from few doses,"[2]; compound concentrations:100 nM and 1000 nM (sheet 'Lestaurtinib' of Supplementary Table 1),run:Lestaurtinib_02367_R3,Plate:MR003",0.0221 µM
same,potency estimated from few doses,"[2]; compound concentrations:100 nM and 1000 nM (sheet 'Lestaurtinib' of Supplementary Table 1),run:Lestaurtinib_02381_R1,Plate:MR004",0.027 µM
same,potency estimated from few doses,"[2]; compound concentrations:100 nM and 1000 nM (sheet 'Lestaurtinib' of Supplementary Table 1),run:Lestaurtinib_02407_R1,Plate:MR005",0.0395 µM
same,potency estimated from few doses,"[2]; compound concentrations:100 nM and 1000 nM (sheet 'Lestaurtinib' of Supplementary Table 1),run:Lestaurtinib_02407_R2,Plate:MR005",0.0277 µM
same,potency estimated from few doses,"[2]; compound concentrations:100 nM and 1000 nM (sheet 'Lestaurtinib' of Supplementary Table 1),run:Lestaurtinib_02422_R1,Plate:MR006",0.0342 µM
same,potency estimated from few doses,"[2]; compound concentrations:100 nM and 1000 nM (sheet 'Lestaurtinib' of Supplementary Table 1),run:Lestaurtinib_02422_R3,Plate:MR006",0.0342 µM
same,potency estimated from few doses,"[2]; compound concentrations:100 nM and 1000 nM (sheet 'Lestaurtinib' of Supplementary Table 1),run:Lestaurtinib_02437_R1,Plate:MR007",0.035 µM
same,potency estimated from few doses,"[2]; compound concentrations:100 nM and 1000 nM (sheet 'Lestaurtinib' of Supplementary Table 1),run:Lestaurtinib_02437_R2,Plate:MR007",0.027 µM
same,potency estimated from few doses,"[2]; compound concentrations:100 nM and 1000 nM (sheet 'Lestaurtinib' of Supplementary Table 1),run:Lestaurtinib_02437_R3,Plate:MR007",0.000206 µM
same,potency estimated from few doses,"[2]; compound concentrations:100 nM and 1000 nM (sheet 'Lestaurtinib' of Supplementary Table 1),run:Lestaurtinib_02438_R3,Plate:MR008",0.029 µM
same,potency estimated from few doses,[2]; [3],0.0306 µM
same,potency estimated from few doses,[2]; [4],0.0386 µM
same,potency estimated from few doses,[2]; [5],0.0381 µM
same,potency estimated from few doses,[2]; [6],0.0327 µM
same,potency estimated from few doses,[2]; [7],0.046 µM
same,potency estimated from few doses,"[2]; compound concentrations:100 nM and 1000 nM (sheet 'Lestaurtinib' of Supplementary Table 1),run:Lestaurtinib_02572_R1,Plate:MR015",0.018 µM
same,potency estimated from few doses,"[2]; compound concentrations:100 nM and 1000 nM (sheet 'Lestaurtinib' of Supplementary Table 1),run:Lestaurtinib_02572_R2,Plate:MR015",0.0235 µM
same,potency estimated from few doses,"[2]; compound concentrations:100 nM and 1000 nM (sheet 'Lestaurtinib' of Supplementary Table 1),run:Lestaurtinib_02572_R3,Plate:MR015",0.0225 µM
same,potency estimated from few doses,[2]; [8],0.0366 µM
same,potency estimated from few doses,[2]; [9],0.0514 µM
same,potency estimated from few doses,[2]; [10],0.0638 µM
same,potency estimated from few doses,"[2]; compound concentrations:100 nM and 1000 nM (sheet 'Lestaurtinib' of Supplementary Table 1),run:Lestaurtinib_02584_R2,Plate:MR017",0.0501 µM
same,potency estimated from few doses,"[2]; compound concentrations:100 nM and 1000 nM (sheet 'Lestaurtinib' of Supplementary Table 1),run:Lestaurtinib_02584_R3,Plate:MR017",0.0452 µM
same,potency estimated from few doses,[2]; [11],0.0791 µM
same,potency estimated from few doses,"[2]; compound concentrations:100 nM and 1000 nM (sheet 'Lestaurtinib' of Supplementary Table 1),run:Lestaurtinib_02601_R3,Plate:MR018",0.0559 µM
same,potency estimated from few doses,[2]; [12],0.0391 µM
same,potency estimated from few doses,"[2]; compound concentrations:100 nM and 1000 nM (sheet 'Lestaurtinib' of Supplementary Table 1),run:Lestaurtinib_02606_R2,Plate:MR019",0.0358 µM
